MazEF act – activators of E. coli MazEF toxin-antitoxin RNase, primary screen, biochemical, fluorescence, uHTS | FAM/BHQ RNA-DNA oligo cleavage fluorescence, 5 h | 350,000 tested, 0.32% active | Endoribonuclease toxin MazF (Escherichia coli (strain K12)), P0AE70 | AID 504720, 2011 | activation, % at 20 µM; in the data active = activation above about 50%
Target sequence (P0AE70 whole entry, looked up): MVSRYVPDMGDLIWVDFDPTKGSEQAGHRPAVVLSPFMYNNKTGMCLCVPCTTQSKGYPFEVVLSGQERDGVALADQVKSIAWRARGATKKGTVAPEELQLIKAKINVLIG
Autofluor counter – compound fluorescence in toxin protease inhibitor counterscreen; AID 624483; compound autofluorescence counterscreen, microsphere flow cytometry; active compounds read high; fluorescence intensity (no concentration beside the values); 360,000 tested, 3.1% active; in the data active = fluorescence intensity above about 16000; inconclusive = no clear call, values can overlap the other calls
Anthrax LF prot – Bacillus anthracis LF protease inhibitors, primary screen, biochemical, multiplex microsphere, MLPCN library. multiplex microsphere protease cleavage assay. inhibition, % at 10 µM. 360,000 tested, 0.12% active. AID 588501, 2011; note: plate controls were buffer without enzyme for full effect and enzyme alone for no effect
BoNT A protease – BoNT/A light chain protease inhibitors, primary screen, biochemical, flow cytometry, MLPCN library. multiplex microsphere protease substrate cleavage. Botulinum neurotoxin type A light chain protease (Clostridium botulinum A str. ATCC 3502). AID 588499, 2011. 360,000 tested, 0.17% active. inhibition, % at 10 µM; note: plate controls were buffer without enzyme for full effect and enzyme alone for no effect
BoNT F protease – BoNT/F light chain protease inhibitors, primary screen, biochemical, flow cytometry, MLPCN library | Botulinum neurotoxin type F light chain protease (Clostridium botulinum) | Multiplex microsphere protease cleavage assay | AID 588497, 2011 | 360,000 tested, 0.22% active | inhibition, % at 10 µM; in the data active = inhibition above about 35%, passing the limit was not always enough; inconclusive = no clear call, values can overlap the other calls; note: plate controls were buffer without enzyme for full effect and enzyme alone for no effect
The depositor's hits bear a star; u = inconclusive; x = not tested or not shown. A selection: hits, their analogues and other compounds. The true share with any hit is near 3.7%. Cut-off read from the data, not from the text of the source, unless noted: active = inhibition above about 30%; inconclusive = no clear call, values can overlap the other calls; inactive = below that.

SMILES | MazEF act | Autofluor counter | Anthrax LF prot | BoNT A protease | BoNT F protease
CC(C)Oc1cccc(-c2cc(C(=O)N3CCN(c4ncccn4)CC3)c3ccccc3n2)c1 | x | 23367* | -3 | u | -3
CC1=NNC(=O)C1CCC(=O)N/N=C\c1ccccc1[N+](=O)[O-] (stereo unspecified) | -3 | 22394* | -1 | u | 0
Cc1ccc(P(=O)(CO)c2ccc(C)cc2)cc1 | 7 | 16417* | -1 | -1 | -3
CCOC(=O)C1CCCN(C(=O)c2ccco2)C1 (stereo unspecified) | 9 | 23110* | 3 | 1 | -1
COc1ccc(CCNC(=O)c2ccc(-c3ccc([N+](=O)[O-])cc3)o2)cc1OC | 59* | 2140 | 9 | 23 | 8
Cc1cc2c(c(=O)n1CCN(C)C)C(c1ccc(Cl)cc1)C(C#N)=C(N)O2 (stereo unspecified) | -8 | 24829* | -2 | u | -7
COc1ccc(C(=O)C(Cc2ccccc2)N(C)C)cc1 (stereo unspecified) | 9 | 16157* | -2 | 1 | 1
Cc1ccc(NC(=O)NC2CCN(S(=O)(=O)c3ccc(F)cc3)CC2)cc1 | -3 | 7680 | -5 | 1 | -4
O=C(Nc1ccccn1)C1CCN(C(=O)c2ccc(Cl)cc2)CC1 | -2 | 3855 | -2 | 0 | 0
COc1ccc(Nc2nc(N)nc(CSc3nnc(C)s3)n2)cc1 | -6 | 3284 | -4 | -1 | -2
COc1cc(OC)c(OC)cc1CNC(=O)c1ccc(S(=O)(=O)N2CCCCC2)cc1 | 6 | x | x | x | x
CCCCC(=O)Nc1ncc(Br)s1 | 6 | 21554* | 0 | 7 | 6
CCn1ncc(C2=NOC(C(=O)NCc3ccc(OC)cc3)C2)c1C (stereo unspecified) | 5 | 9292 | 0 | 1 | 9
Cc1cccc(NC(=O)CCNC(=O)c2ccccc2Cl)n1 | -3 | 5906 | 1 | 1 | 11
Cc1ccc(NC2CCCN(C(=O)CCn3nccc3C)C2)cc1C (stereo unspecified) | -16 | 5863 | 1 | 1 | 2
COc1ccc2c(c1)-c1c(sn(-c3ccc(OC)c(OC)c3)c1=S)C(C)(C)N2 | -7 | 4478 | -5 | -2 | -7
Cc1cc2c(c(=O)n1CCN(C)C)C(c1ccccc1Br)C(C#N)=C(N)O2 (stereo unspecified) | -1 | 2709 | 1 | 0 | 1
COc1ccc(CONS(=O)(=O)c2ccc(NC(C)=O)cc2)cc1Cl | -3 | 20406* | -6 | 1 | -1
Cc1ccc(NC(C(=O)c2ccccc2)c2ccccc2)cc1 (stereo unspecified) | 1 | 3627 | -2 | 0 | -4
O=C(Nc1cccc(-c2nc3ncccc3o2)c1)c1cc2ccccc2o1 | -2 | 4703 | 0 | -1 | -16
CCC/C(C#CCCN1C(=O)c2ccccc2C1=O)=C1/c2ccccc2C(=O)N1c1ccccc1 | -10 | 3824 | -8 | 0 | 4
Cc1cc(C)c(OCC(=O)OCC(=O)N(C)C2CCS(=O)(=O)C2)c(C)c1 (stereo unspecified) | -6 | 6351 | 10 | -2 | 3
O=c1c2ccccc2nc(CN2CCCCCC2)n1-c1ccc(F)cc1 | 17 | 24642* | 0 | 3 | -7
CCCCC(=O)Nc1ncc([N+](=O)[O-])s1 | 7 | 4340 | -1 | 0 | 1
COc1cccc(NC(=O)COC(=O)C2CC2)c1 | 3 | x | x | x | x
SMILES | MazEF act | Autofluor counter | Anthrax LF prot | BoNT A protease | BoNT F protease
O=C(Nc1ccc2c(c1)OCO2)Nc1ccc2c(c1)OCO2 | 2 | 1998 | -1 | 0 | -5
O=C(CSc1nc2c(c(=O)[nH]1)CCCC2)Nc1ccc(Cl)cc1F | -5 | 20550* | -3 | 0 | 0
CCc1nc2ccc(C(=O)NCCOc3ccc(OC)cc3)cn2c1N(C)C(=O)Cc1ccccc1 | x | 3924 | -6 | 0 | 0
O=C(CSc1ncn(-c2ccccc2)n1)Nc1nc2ccccc2s1 | -5 | 22783* | -2 | 2 | 2
CCOC(=O)/C(C(N)=NCCCO)=C(/O)c1ccccc1 | 11 | 7115 | 1 | 1 | -5
O=C(Nc1nc(-c2ccccc2Cl)cs1)c1cccnc1 | 20 | 20683* | 0 | 0 | 1
O=C(c1cccn2c(=O)c3ccccc3nc12)N1CCN(c2ccccn2)CC1 | -6 | 23291* | 2 | -3 | -2
COc1ccc(NC(=O)C2CCN(C(=O)c3ccccc3)CC2)c(OC)c1 | 5 | 8888 | -5 | 0 | -12
Cc1cccc(NC(=O)C2CC(=O)OC23CCCCC3)c1 (stereo unspecified) | -8 | 4534 | 1 | 0 | 5
Cc1ccc(-n2nc3c(N4CCC(C(=O)NCc5ccccc5C)CC4)nnc(C)c3c2C)cc1 | 9 | 16178* | 1 | -4 | 10
COc1ccc(Nc2nc3ccccc3nc2-n2nc(C)cc2C)cc1 | 178* | 4546 | 4 | 6 | 10
Cc1c(-c2ccc(OCCN3CCOCC3)cc2)c(=O)oc2ccc3ccccc3c12 | 6 | 3741 | 2 | 0 | -4
COCCN(Cc1ccccc1)C(=O)c1ccc(C(=O)c2ccccc2)cc1 | 5 | 6618 | -1 | 1 | -6
COc1cccc(C2CC(c3ccccc3Cl)Nc3ncnn32)c1 (stereo unspecified) | 3 | 18432* | -7 | 4 | 5
CCOc1nc(-c2ccc(OC)cc2)ccc1-c1noc(C)n1 | -4 | 21728* | -2 | u | -4
C[C@@H]1CN([C@H](C)CO)S(=O)(=O)c2ccc(C#Cc3ccccc3)cc2O[C@H]1CN(C)C(=O)Nc1ccc2c(c1)OCO2 | -13 | 2957 | -8 | 0 | -11
CCCc1cnc(Nc2nc(C(N)Cc3ccc(OC)cc3)cs2)nc1 (stereo unspecified) | x | 2806 | -7 | 0 | -12
CCOc1cc2[nH]c(=S)n(CCOC)c(=O)c2cc1OCC | 3 | 22228* | -4 | -1 | -2
CC(C)=CCCC(C)CN(C)CCc1ccccn1 (stereo unspecified) | 1 | 21319* | 1 | 6 | 10
O=Nc1c(-c2c(O)[nH]c3cc(Br)ccc23)[nH]c2ccccc12 | 55* | 5297 | -36 | 0 | -76
CCc1c(O)nc(SCC(=O)Nc2ccc(OC)cc2)n(C2CCCCC2)c1=O | 0 | 24511* | -1 | -3 | -4
CCOC(=O)Nc1nc(C)c(C(=O)c2ccc(Cl)cc2)s1 | 86* | 2487 | -4 | 0 | 4
C=CCOc1nc2c(c(=O)n(C)c(=O)n2C)n1Cc1ccccc1Cl | 13 | 20534* | -6 | 6 | 7
CC1CC(=O)c2cnc(Nc3ccccc3)nc2C1 (stereo unspecified) | 1 | 22489* | 0 | 3 | 4
